Compounds with a hit are over-represented: about 7.3% of the library has one in this group of screens.
Vaccinia mCherry – inhibitors of vaccinia virus infection (mCherry reporter signal). Potency, µM (top dose mostly 36.5 µM), actives largely listed as inhibitors. Vaccinia virus mCherry reporter infection, fluorescence. actives 0.63% (n = 310,000). AID 720579; calls by dose curve; tested in A549 cells; further: nearly all actives have a fitted effect of over 35% in size
FMDV inh – blocks foot and mouth disease virus. FMDV antiviral cell-based qHTS. Potency, µM (highest dose often 57.9 µM), usual class: inhibitors. actives 1.2% (n = 410,000); calls by dose curve; tested in HEK293T cells; further: read-out not given here; nearly all actives have a fitted effect of over 45% in size
HCV inhibitor – HCV inhibition. Potency, µM (titrated, usually from 41.8 µM), actives largely listed as inhibitors. Huh7.5.1 HCVcc-Cre infection, luciferase reporter, 44 h. actives 3.4% (n = 340,000); active means well fitted inhibition curve with a large enough effect; inconclusive means small, poorly fitted or top-dose-only effect, or another doubt; inactive means no such curve, though single readings can be large or run the other way
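Cells (1,000/well) were plated 4 h before compound, then infected with HCVcc-Cre virus (~0.5 moi). After 44 h further culture, infection was read as luciferase luminescence following a 15 min substrate incubation at room temperature.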
HCMV inh – human cytomegalovirus inhibition; actives 4.5% (n = 410,000); HFF cells, HCMV-luciferase reporter, 72 h; hits give low values; activity change, negative = inhibition, % at 57.5 µM; in the data active means activity change below about -60%; inconclusive means no clear call, values can overlap the other calls; inactive means above about -39%
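Compounds were evaluated in HFFs infected with an HCMV luciferase reporter virus (MOI 1 PFU/cell). Luciferase in lysates collected 72 h post infection served as the replication measure.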
VACV Venus inh – inhibitors of vaccinia virus (Venus reporter). Vaccinia virus Venus reporter expression, fluorescence. AID 720580. actives 0.46% (n = 330,000). Potency, µM (series often up to 36.5 µM), actives largely listed as inhibitors; calls by dose curve; tested in A549 cells; further: nearly all actives have a fitted effect of over 30% in size
Numbers stand for hits; 0 = inactive; ? = inconclusive; - = no result given; ! = not confirmed by another sample; [ ] = another dose, or the depositor's remark.

SMILES	Vaccinia mCherry	FMDV inh	HCV inhibitor	HCMV inh	VACV Venus inh
COc1cccc(NC(=O)CSc2nc(C)c(Cc3ccccc3)c(=O)[nH]2)c1	0	0	-	0	0
C/C(=N\NC(=O)c1cc2ccccc2cc1O)c1ccccn1	?	?	3.2µM	-99	0
Cc1ccccc1OCC(=O)N/N=C/c1cccc(Oc2ccc([N+](=O)[O-])cc2[N+](=O)[O-])c1	?	0	11µM	?	?
Cc1nc2c(-c3ccccc3)c[nH]n2c(=O)c1Cc1ccccc1	0	0	?	-99	0
CCOc1ccc(C(=O)N/N=C(\c2ccccc2)c2ccccn2)cc1	11µM	0	10µM	-99	?
CC(C)NC(=O)c1ccccc1NC(=O)/C=C/c1ccc([N+](=O)[O-])cc1	-	0	11µM	0	-
CC1Sc2ccc(S(=O)(=O)N3CCC(C(=O)Nc4ccc(Cl)cc4)CC3)cc2NC1=O (centres undefined)	-	14µM	?	-71	-
O=C(N/N=C/c1ccccn1)c1ccc(Cl)cc1	3.2µM	?	0	-97	0
CN1OC[C@@H]2CN3C(=O)N(c4cccc5ccccc45)c4ccccc4[C@@H]3C[C@@H]21	0	0	-	-102	0
Cc1ccc(C)c(N2CCN(c3c(CN4CCCC4)c(=O)oc4ccccc34)CC2)c1	0	0	-	0	0
COc1ccc2ccccc2c1/C=N/NC(=O)c1cccc(Br)c1	0	0	?	-67	0
Cc1ccc(S(=O)(=O)NCCc2nnc3ccc(SCc4ccc(F)cc4)nn23)cc1	0	0	-	0	0
COCCNC(=O)CSc1nc(-c2ccccc2C)nc2c1c(=O)n(C)c(=O)n2C	0	0	-	0	0
CS(=O)(=O)Cc1cc(Sc2ccccc2)nc(-c2ccncc2)n1	0	0	3.2µM	0	0
Cn1c(CCC(=O)Nc2cc(S(C)(=O)=O)ccc2Cl)nc2cc(S(=O)(=O)N3CCOCC3)ccc21	0	0	0	0	0
O=C(NC1CCN(Cc2ccccc2)CC1)C1CCN(S(=O)(=O)c2ccccc2)CC1	0	0	?	0	0
Cc1ccc(S(=O)(=O)N2CCN(C(=O)c3ccccc3OCc3c(C)noc3C)CC2)cc1	-	0	0.562µM	0	-
O=S(=O)(c1cc(F)ccc1F)N1CCC2(CC1)OCCN2S(=O)(=O)c1cccs1	0	0	0	0	0
C/C=C(\C)C(=O)N[C@@H](c1ccccc1)[C@@H](O)C(=O)O[C@H]1C[C@@]2(O)[C@@H](OC(=O)c3ccccc3)C3[C@](C)(C(=O)[C@H](OC(C)=O)C(=C1C)C2(C)C)[C@H](O)C[C@H]1OC[C@@]31OC(C)=O (some centres undefined)	0	?	?	0	0
CCC(CC)C(=O)Nc1c(C(=O)N2CCN(c3ccccc3)CC2)oc2ccccc12	0	0	0	-79!	0
COc1cc(CNCCO)cc(Br)c1OCc1ccccc1	-	0	0	0	-
Cc1ccc(-c2nc(CS(=O)CC(=O)NCc3ccc(Cl)cc3)c(C)o2)cc1 (centres undefined)	0	0	11µM	0	0
Cc1ccc(S(=O)(=O)N(C)c2ccc(OCC(=O)Nc3nc4c(ccc5ccccc54)s3)cc2)cc1	0	0	?	0	0
COc1ccc2sc(-c3ccc(N(C)C)cc3)c(C#Cc3cncn3C)c2c1	?	0	2.5µM	0	?
CC(C)NC(=O)c1ccccc1NC(=O)Cc1ccc([N+](=O)[O-])cc1	0	0	0	0	0
SMILES	Vaccinia mCherry	FMDV inh	HCV inhibitor	HCMV inh	VACV Venus inh
CCN(CC)S(=O)(=O)c1cc(NC(=O)CSc2nnc(N)s2)ccc1C	-	0	0	0	-
COc1cccc(CNC(=O)C2CCN(S(=O)(=O)c3c(C)noc3/C=C/c3cccs3)CC2)c1	0	0	-	0	0
C[C@H]1CCCCO[C@H](CN(C)CC2CCCCC2)[C@@H](C)CN([C@@H](C)CO)C(=O)c2cc(NS(=O)(=O)c3ccccc3)ccc2O1	0	0	-	-63	?
CC(=O)NC(NC(=S)Nc1ccc(N=Nc2ccccc2)cc1)C(Cl)(Cl)Cl (centres undefined)	13µM	?	7.1µM	0	14µM
CCCCN(C(=O)c1ccc(NC2CC2)c([N+](=O)[O-])c1)c1c(N)n(CCCC)c(=O)[nH]c1=O	0	0	?	0	0
CC(=O)O[C@]1(C(C)=O)CC[C@H]2[C@@H]3C=C(Cl)C4=CC(=O)[C@@H]5C[C@@H]5[C@]4(C)[C@H]3CC[C@@]21C	?	?	0	-90!	?
CCN(CC)C(=O)COc1ccc(/C(C)=N/NC(=O)c2ccccc2-n2cccc2)cc1	0	0	0	0	0
CCCCC1CCC(C(=O)NCC(c2ccco2)N2CCOCC2)CC1 (centres undefined)	-	-	-	0	-
COc1cc(CNCc2ccccn2)ccc1OCC(=O)NC1CCCCC1	0	0	0	0	0
CCN(CC)S(=O)(=O)c1cc(NC(=O)CSc2nc3c(cc2C#N)C(=O)CC(C)(C)C3)ccc1C	0	?	?	-85	0
CCCCCN1C(C(=O)c2ccccc2)=C(NC(=O)c2ccc(OC)cc2)c2ccccc2S1(=O)=O	0	0	-	0	0
COc1ccccc1C(=O)N/C(=N/c1nc(C)cc(C)n1)Nc1ccccc1	0	0	8.9µM	0	0
COc1cccc(-c2sc3ccc(OC)cc3c2C#CC(C)(C)O)c1	?	0	7.1µM	0	?
CC(C)C[C@H]1CNC(=S)N1C[C@H]1CCCN1C[C@H](CC(C)C)N1C[C@H](Cc2ccc(O)cc2)N(CC2CCCCCC2)C1=S	0	0	-	-101	0
CSc1cc(-c2ccc(Cl)cc2)c(C(=O)NC(C)C)s1	0	0	0	0	0
COc1ccc(CN(C(=O)Nc2cccc(Cl)c2)c2ccccn2)cc1OC	0	0	-	0	0
C#Cc1cccc(C(=O)N(Cc2cccnc2)CC2CCCN(C3CCCCC3)C2)c1 (centres undefined)	0	0	-	-63.0	0
CC1=C(C(=O)N2CCCCCC2)CC(CC(=O)NCCCN(C)C)C(=O)N1Cc1ccccc1 (centres undefined)	0	0	-	0	0
CC1Cn2c(nc(=O)c3c2NCN(CCc2ccccc2)C3)S1 (centres undefined)	0	0	0	0	0
COc1ccc(NS(=O)(=O)c2cccc(C(=O)N/N=C/c3ccccc3OC)c2)cc1	0	0	0	0	0
CCN1CCN(c2ccc(S(=O)(=O)N3CCCCC3)cc2NC(=O)c2ccc(F)cc2)CC1	0	0	0	0	0
Cc1ccccc1CN1C(=O)c2ccccc2Sc2ccc(C(=O)NCc3cccs3)cc21	0	0	-	?	0
Cc1ccc(Nc2ncnc3nc[nH]c23)cc1	0	-	-	-	0
Cc1ccc2nc(NC(=O)C3CCN(c4ncnc5sc(C)c(C)c45)CC3)sc2c1	0	0	0	-	0
Cc1cc(NCCCCCCCNc2cc(C)nc3cc([N+](=O)[O-])ccc23)c2ccc([N+](=O)[O-])cc2n1	?	0	10µM	0	10µM
SMILES	Vaccinia mCherry	FMDV inh	HCV inhibitor	HCMV inh	VACV Venus inh
CN1CCN(S(=O)(=O)c2cccc(C(=O)Oc3ccccc3Cl)c2)CC1	0	0	0	0	0
Cc1sc2ncnc(N3CCC(C(=O)Nc4cc(Cl)ccc4Cl)CC3)c2c1C	0	0	?	0	0
O=C1CN(C(=O)c2c(F)cccc2F)C(c2ccccc2)c2cc(Br)ccc2N1 (centres undefined)	-	0	0	0	-
O=C1c2ccccc2C(=O)c2c1oc(C(F)(F)F)c2C(=O)c1ccccc1	4.5µM	0	22µM	-98	3.2µM
Cc1ccc(-c2nnc(NC(=O)CCS(=O)(=O)c3ccc(F)cc3)o2)c(C)c1	0	0	0	0	0
Cc1nn(-c2ccccc2)c2sc(C(=O)Nc3cccc(O)c3)cc12	?	0	-	0	0
COc1cccc(N2CCN(C(=O)c3cc4c(s3)-c3c(C)cccc3OC4)CC2)c1	0	?	-	0	0
CCn1cc(CN2CCC(C(=O)Nc3cccc(-c4cccc(F)c4)c3)CC2)cn1	0	0	8.9µM	-63	0
O=C(Nc1ccc2oc(-c3cccnc3)nc2c1)c1ccc([N+](=O)[O-])o1	0	0	2.51µM	0	0
CN1CCc2c(sc3c2C(=O)NC(c2ccccn2)N3)C1 (centres undefined)	-	0	0	0	-
O=C(COc1ccccc1)Nc1c(C(=O)N2CCN(c3ccc(F)cc3)CC2)oc2ccccc12	0	0	-	-107	0
Cc1ccc(S(=O)(=O)N(CC(=O)N2CCC(C)CC2)Cc2ccccc2F)cc1	-	0	0	-63	-

Bioassay records from PubChem BioAssay.
